# From PubChem BioAssay
# Most compounds without a hit are left out; they make up all but 3.4% or so of the library.
# RE007 growth inh: less growth of the S. pombe RE007 Vpr strain; 360,000 tested, 0.21% active; Potency, µM (titrated, usually from 92.2 µM), inactives show at the highest dose activity change, negative = less growth, hits mostly inhibitors; AID 651644; S. pombe RE007 Vpr strain, BacTiter-Glo ATP luminescence, 24 h; active = well fitted falling curve with a large enough effect; inconclusive = small, poorly fitted or top-dose-only effect; inactive = no such curve, though single readings can be large or run the other way; also: nearly all actives have a fitted effect of over 50% in size
#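 Fission yeast RE007 carrying one integrated HIV-1 vpr copy, seeded at OD 0.01 in PMG+AL medium with 23 nL pinned compound. Grown 24 h at 30 degrees; viability read by BacTiter-Glo luminescence after 5 min.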
# Sm TGR block: blocks Schistosoma mansoni thioredoxin glutathione reductase; 360,000 tested, 3% active; Q962Y6; purified TGR, DTNB reduction, TNB absorbance 405 nm; AID 485364; Potency, µM (titrated, usually from 114 µM), for the others: at the highest dose activity change, negative = inhibition, usual class: inhibitors; also: nearly all actives have a fitted effect of over 60% in size
#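 Kinetic colorimetric format: TGR-catalysed, NADPH-driven DTNB reduction monitored via TNB absorbance. Enzyme dispensed at 20 nM; compound exposure 15 min at room temperature before reaction start.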
# AmpC detergent: inhibitors of E. coli AmpC beta-lactamase with detergent. 370,000 tested, 0.041% active. AmpC hydrolysis of nitrocefin, absorbance 480 nm, 0.01% Triton. P00811. AID 485294. Potency, µM (titrated, usually from 114 µM), without a hit: at the top dose activity change, negative = inhibition, actives largely listed as inhibitors;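 also: 0% = no-compound wells and -100% = no-enzyme wells; nearly all actives have a fitted effect of over 25% in size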
# Target sequence (P00811 whole entry, looked up): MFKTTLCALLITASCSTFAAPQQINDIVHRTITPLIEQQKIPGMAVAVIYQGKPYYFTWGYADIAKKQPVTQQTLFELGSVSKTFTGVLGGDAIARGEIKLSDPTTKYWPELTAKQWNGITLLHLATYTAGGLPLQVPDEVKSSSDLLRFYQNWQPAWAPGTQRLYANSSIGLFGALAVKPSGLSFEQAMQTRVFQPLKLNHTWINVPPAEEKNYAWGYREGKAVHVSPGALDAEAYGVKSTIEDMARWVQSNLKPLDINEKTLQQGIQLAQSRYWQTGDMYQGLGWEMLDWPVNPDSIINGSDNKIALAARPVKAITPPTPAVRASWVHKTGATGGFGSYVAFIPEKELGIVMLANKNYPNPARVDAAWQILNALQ
#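 AmpC (5.3 nM in the dispensed reagent) in 20 mM phosphate pH 7.0 with 0.01% (detergent screen) or 0.0001% Triton X-100 was preincubated with compounds for 15 min at room temperature. Nitrocefin was then added from an 800 uM solution, and hydrolysis was followed at 480 nm.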
# AmpC no deterg: blocks E. coli AmpC beta-lactamase in detergent-free assay. P00811. AmpC nitrocefin hydrolysis, absorbance 480 nm, 0.0001% Triton. Potency, µM (series often up to 57.1 µM), for the others: at the highest dose activity change, negative = inhibition, hits mostly inhibitors. 330,000 tested, 0.52% active. AID 485341;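 also: plate controls were no compound for no effect and no enzyme for full effect; nearly all actives have a fitted effect of over 20% in size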
#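 20 mM phosphate pH 7.0 + 0.01% (detergent screen) or 0.0001% Triton X-100; 5.3 nM AmpC reagent; cpd preinc 15 min RT; nitrocefin (800 uM stock) to start; A480 q20 s × 4 min; Activity was normalised to no-enzyme and no-compound control wells.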
# FBPA Giardia inh: Giardia lamblia aldolase inhibition; A8B2U2; purified Giardia FBPA; Potency, µM (top dose mostly 59.6 µM), for the others: top-dose activity, negative = inhibition, usual class: inhibitors; 290,000 tested, 0.71% active; also: nearly all actives have a fitted effect of over 55% in size
# Target sequence (A8B2U2 whole entry, looked up): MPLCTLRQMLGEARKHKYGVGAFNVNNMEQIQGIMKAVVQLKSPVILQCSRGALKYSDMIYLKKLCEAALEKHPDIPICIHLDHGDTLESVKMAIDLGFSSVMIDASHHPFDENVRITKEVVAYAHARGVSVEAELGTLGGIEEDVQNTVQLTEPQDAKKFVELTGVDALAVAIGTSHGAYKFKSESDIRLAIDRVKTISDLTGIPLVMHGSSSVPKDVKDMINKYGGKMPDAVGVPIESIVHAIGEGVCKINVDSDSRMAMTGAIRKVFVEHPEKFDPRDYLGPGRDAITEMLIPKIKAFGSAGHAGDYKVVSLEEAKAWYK
#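 40 nM FBPA preincubated 10 min at RT with compound (up to 57.5 uM final), then substrate plus GAPDH/TPI/NAD/arsenate coupling and diaphorase/resazurin added. Fluorescence read after 20 min at RT, 525/598 nm.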
# Numbers without * were called inactive; i = inactive; ? = inconclusive; nt = not tested or not shown; [ ] = another dose, or the depositor's remark. Unless noted, calls follow the shape of the dose curve; as a rule, active = well fitted curve in the direction sought with a large enough effect; inconclusive = small, poorly fitted or top-dose-only effect, or another doubt; inactive = no such curve, though single readings can be large; an effect the other way counts as inactive or inconclusive. Unless noted, % is scaled to controls: 0 for no effect and ±100 for the full control effect; potency is read from the fitted curve at half-maximal effect.
SMILES,RE007 growth inh,Sm TGR block,AmpC detergent,AmpC no deterg,FBPA Giardia inh
CCOC(=O)C(=CNc1ccc(-c2ccco2)c(Cl)c1)C(=O)OCC,-12%,14µM*,-10%,24%,-9%
COc1ccc(N2CC(NS(=O)(=O)c3ccc4ccccc4c3)CC2=O)cc1OC (centres undefined),22%,-2%,?,17%,nt
CC(C)CC(NC(=O)CCl)c1ccccc1 (centres undefined),nt,40µM*,0%,-17%,-2%
CC(C)c1ccccc1NC(=O)COC(=O)c1c2c(nc3ccccc13)CCN(Cc1ccccc1)C2,4%,-2%,-4%,3.5µM*,-7%
O=C(COc1cccc2c1CCN(Cc1ccccc1F)C2=O)N1CCCCC1,38%,89µM*,?,25%,4%
Cc1ccc(Cl)cc1N1CCN(C(=O)CCSCc2ccccc2F)CC1,nt,8%,13%,nt,nt
N#C/C(=C(\O)Cc1ccccc1)c1nc2ccccc2[nH]1,18%,-6%,0%,-23%,-5%
COc1ccc2nc(Sc3c([N+](=O)[O-])nc(C)n3Cc3ccccc3)[nH]c2c1,-1%,-54%,?,-37%,-3%
CCOC(=O)c1cc(CC)sc1N1C(=O)CC(Sc2ccccc2C(=O)O)C1=O (centres undefined),-23%,14µM*,-12%,-2%,15%
Cc1c(Cl)cnc(NC(=O)COC(=O)C(NC(=O)c2ccco2)C(C)C)c1Cl (centres undefined),5%,35µM*,0%,-45%,-10%
Nc1c(C(O)(C(F)(F)F)C(F)(F)F)ccc2ccccc12,-5%,40µM*,-5%,26%,-16%
CN1/C(=C/C2CC(=O)NC2=O)C(C)(C)c2ccccc21 (centres undefined),3%,45µM*,2%,-7%,-26%
COc1ccc(S(=O)(=O)N2N=C(c3ccc(NS(C)(=O)=O)cc3)CC2c2ccco2)cc1 (centres undefined),3%,14µM*,1%,-15%,-2%
CCCn1c(/N=C/c2ccccc2O)nc2ccccc21,-9%,-20%,4%,-12%,-2%
Cc1ncsc1CCOC(=O)c1ccc(N2CCOCC2)c([N+](=O)[O-])c1,i,-15%,6%,49%,-3%
CN(CC(=O)NC1CCCCCC1)S(=O)(=O)c1ccccc1,16%,-8%,-7%,?,4%
COC(=O)C1=C(C)OC(N)=C(C#N)C1c1ccccc1F (centres undefined),13%,2%,?,-25%,0%
c1ccc2c(c1)CCCN2Cc1nnnn1C1CCCC1,1%,6%,-14%,-2%,3%
COc1cc(OC)cc(-c2nnc(NC(=O)CCS(=O)(=O)c3ccccc3)o2)c1,6%,32µM*,-12%,-34%,nt
O=C(CN1CCN(Cc2ccccc2)CC1)N/N=C/C=C/c1ccco1,10%,?,-19%,-12%,-3%
O=c1c(Cl)c(Cl)cnn1Cc1nnc(-c2ccccc2Br)o1,4%,6.3µM*,?,-40%,-5%
Cc1ccc(NC(=O)CC(=O)Nc2ccc(C)cc2C)c(C)c1,-16%,10%,-2%,-15%,1%
Cc1nc2ccccc2c(=O)n1/N=C/c1ccc(O)c(O)c1O,nt,45µM*,?,-38%,7.1µM*
CCc1cccc(NC(=O)CSc2nnc(-c3cc4occc4n3C)n2-c2ccccc2C)c1,nt,0%,-2%,nt,nt
CC(C)NC(=O)NC(=O)COC(=O)c1c2c(nc3ccccc13)CCC2,8%,-6%,0%,-31%,nt
SMILES,RE007 growth inh,Sm TGR block,AmpC detergent,AmpC no deterg,FBPA Giardia inh
COc1cc2c(cc1OC)C1O[C@](CCCCN3C(=O)c4ccccc4C3=O)(C2)Oc2c1c(=O)oc1ccc(F)cc21,nt,2.5µM*,-6%[22.9 µM],-28%[11.4 µM],?
COc1cc2c(cc1OC)CN(C(=O)CSc1nnc(C)s1)CC2,2%,-7%,2%,1%,-17%
Cc1ccc(OCC(=O)NNC(=O)C2CC(=O)N(c3ccc4c(c3)OCCO4)C2)cc1 (centres undefined),-4%,3%,-15%,-9%,nt
COc1ccc(S(=O)(=O)N(C)CC(=O)Nc2ccc3c(c2)OCO3)cc1,7%,5%,-14%,5%,-5%
O=C(CCl)Nc1cn(-c2ccccc2)nc1-c1ccccc1,-3%,18µM*,4%,-16%,-5%
Cc1ccc(NC(=O)c2sc3ncn(CC(=O)N4CCN(c5ccccn5)CC4)c(=O)c3c2C)cc1Cl,-4%,5%,1%,104%,nt
N=C1/C(=C\c2ccc(OC(=O)c3ccc(F)cc3)cc2)C(=O)N=C2SC(N3CCOCC3)=NN12,-1%,-20%,-14%,-46%,3%
CCOc1ccccc1C1C(C(N)=O)=C(C)Nc2nc(-c3cccc(C)c3)nn21 (centres undefined),-8%,40µM*,-2%,193%,1%
CC(Nc1nc(N2CCNCC2)nc2ccccc12)c1ccccc1 (centres undefined),-3%,-24%,-2%,-18%,1%
CCOc1cc(/C=C2/C(=O)ON=C2C)ccc1OCc1ccc(F)cc1,15%,0%,1%,-12%,-16%
Cc1ccccc1N(CC(=O)NCCSCc1ccccc1)S(C)(=O)=O,-2%,1%,2%,2%,-3%
CCN(CC)c1ccc(C(=O)NNC(=O)CCl)cc1,9%,20µM*,-4%,-42%,?
CC(C)(C)c1ccc(NNC(=O)C2CCC2)cc1,3%,45µM*,6%,-13%,3%
CCCc1cc(=O)[nH]c2nnc(SCC(=O)NC3CCCC3)n12,7%,1%,?,18µM*,nt
O=C(CCC1CCCN(C(=O)c2ccc3c(c2)OCCO3)C1)NCc1ccccc1F (centres undefined),5%,13%,8%,11%,4%
Clc1cccc(Cl)c1C1Nc2cccc3cccc(c23)N1,-20%,3.2µM*,5%,-30%,-30%
Cc1ccc2cc(CN(C(=O)c3ccco3)c3ccccc3)c(=O)[nH]c2c1,0%,32µM*,?,-17%,-22%
N#CCc1nc(C(c2ccccc2)c2ccccc2)no1,-6%,-7%,-6%,18µM*,?
O=c1/c(=C/c2ccccn2)sc2nc3ccccc3n12,-16%,2%,-12%,-12%,-10%
Cc1ccc(-c2ccc3nnc(SCC(=O)NCC4CCCO4)n3n2)cc1 (centres undefined),1%,15%,1%,-21%,6%
Cc1ccc(Cn2c(C)c3cnn(CC(=O)NC4CCCC4)c(=O)c3c2C)cc1,5%,?,-9%,-12%,-2%
Cc1cc(OCC(O)CN2CCc3ccccc3C2)cc(C(C)C)c1 (centres undefined),nt,6%,-3%,28%,3%
CN(C1=NC(=O)C(CC(=O)O)S1)c1ccc(O)cc1 (centres undefined),-2%,nt,-4%,-10%,3%
Cc1ccc(/C=C/c2nc3ccccc3[nH]2)o1,-30%,3.5µM*,1%,-35%,?
Cc1ccc(C(=O)n2nc(-c3ccco3)nc2N)cc1,2%,?,-14%,-15%,-1%
Cc1ccc(-n2c3c(cc(C(=O)NC4CCSC4=O)c2=O)C(=O)CCC3)cc1 (centres undefined),20%,79µM*,?,-5%,-28%
O=c1[nH]c(CCl)nc2cc(-c3ccc(F)cc3)sc12,-3%,11µM*,-4%,-23%,-5%
